In PubChem BioAssay (NCI):
About 83,000 compounds went through this panel and 20% of them were active in at least one assay; those are over-represented in the sample as a whole.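 The test compound was applied at a single concentration to cells in 96-well plates for 48 hours, and percent growth was recorded.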 The source made the active and inactive calls. Rule for the calls: active = growth percent below 10; inactive = the rest.

Experiments:
Experiment in all cases: NCI-60 one-dose screen, 48 h (100 = growth as untreated, 0 = no growth, -100 = all killed)
Conditions in all cases: 10 µM unless noted
NCI-H23 lung = test system: NCI-H23 lung
NCI-H226 lung = test system: NCI-H226 lung
NCI-H322M lung = test system: NCI-H322M lung
HOP-62 NSCLC = test system: HOP-62 NSCLC
NCI-H460 lung = test system: NCI-H460 lung
HOP-92 NSCLC = test system: HOP-92 NSCLC
NCI-H522 lung = test system: NCI-H522 lung
A549/ATCC NSCLC = test system: A549/ATCC NSCLC
786-0 renal = test system: 786-0 renal
COLO 205 colon = test system: COLO 205 colon
DU-145 prostate = test system: DU-145 prostate
K-562 leukemia = test system: K-562 leukemia
MALME-3M melanoma = test system: MALME-3M melanoma
MDA-MB-231 breast = test system: MDA-MB-231 breast
RXF 393 renal = test system: RXF 393 renal
SF-268 CNS = test system: SF-268 CNS
SF-295 CNS = test system: SF-295 CNS
SF-539 CNS = test system: SF-539 CNS
UACC-257 melanoma = test system: UACC-257 melanoma
M14 melanoma = test system: M14 melanoma

Measured: growth

CN[C@@H]1C[C@H]2O[C@@](C)([C@@H]1OC)n1c3ccccc3c3c4c(c5c6ccccc6n2c5c31)C(=O)N[C@H]4O
active: NCI-H23 lung -48.8% | NCI-H226 lung -47.1% | NCI-H322M lung -25.8% | HOP-62 NSCLC -60.8% | NCI-H460 lung -63.7% | HOP-92 NSCLC -9.92% | NCI-H522 lung -37.2% | A549/ATCC NSCLC -36.8% | 786-0 renal -87.5% | COLO 205 colon -80.8% | DU-145 prostate 3.62% | K-562 leukemia -15.6% | MALME-3M melanoma -81.2% | MDA-MB-231 breast -48.5% | RXF 393 renal -94.3% | SF-268 CNS -66.5% | SF-295 CNS -75.8% | SF-539 CNS -88.4% | UACC-257 melanoma -88.4% | M14 melanoma -56.6%

O=C(CNc1nc(-c2ccc(Cl)cc2)cs1)Nc1ccc(-c2nc3ccccc3s2)cc1
inactive: NCI-H23 lung 87.6% | NCI-H226 lung 80.3% | NCI-H322M lung 91.6% | HOP-62 NSCLC 106% | NCI-H460 lung 91.3% | HOP-92 NSCLC 92.9% | NCI-H522 lung 93.1% | A549/ATCC NSCLC 99% | 786-0 renal 109% | COLO 205 colon 93.8% | DU-145 prostate 95% | K-562 leukemia 96.4% | MALME-3M melanoma 102% | MDA-MB-231 breast 84.7% | RXF 393 renal 106% | SF-268 CNS 90.8% | SF-295 CNS 98.6% | SF-539 CNS 97% | UACC-257 melanoma 100% | M14 melanoma 88.2%

CCN(CC)CCNC(=O)c1c(C)[nH]c(/C=C2\C(=O)Nc3ccc(F)cc32)c1C
active: NCI-H460 lung 1.9% | NCI-H522 lung -46% | A549/ATCC NSCLC 0.0489% | 786-0 renal -63.8% | COLO 205 colon -80.3% | K-562 leukemia -22.3% | MALME-3M melanoma -82.6% | MDA-MB-231 breast 0.117% | RXF 393 renal -71.4% | SF-539 CNS -88.8% | UACC-257 melanoma -40.4% | M14 melanoma -77%
inactive: NCI-H23 lung 21.4% | NCI-H226 lung 51.1% | NCI-H322M lung 31.4% | HOP-62 NSCLC 26% | HOP-92 NSCLC 30.3% | DU-145 prostate 33.2% | SF-268 CNS 39.6% | SF-295 CNS 67.3%

CO[C@H]1C[C@@H]2CC[C@@H](C)[C@@](O)(O2)C(=O)C(=O)N2CCCC[C@H]2C(=O)O[C@H]([C@H](C)C[C@@H]2CC[C@@H](OCCO)[C@H](OC)C2)CC(=O)[C@H](C)/C=C(\C)[C@@H](O)[C@H](OC)C(=O)[C@H](C)C[C@H](C)\C=C/C=C/C=C/1C
active: RXF 393 renal 5.21%
inactive: NCI-H23 lung 54.9% | NCI-H226 lung 48.7% | NCI-H322M lung 44.9% | HOP-62 NSCLC 41.2% | NCI-H460 lung 43.2% | HOP-92 NSCLC 45.7% | NCI-H522 lung 48.7% | A549/ATCC NSCLC 44.6% | 786-0 renal 52.6% | COLO 205 colon 55.8% | DU-145 prostate 50.8% | K-562 leukemia 42.9% | MALME-3M melanoma 36.6% | MDA-MB-231 breast 63.1% | SF-268 CNS 51.6% | SF-295 CNS 26.3% | SF-539 CNS 41.8% | UACC-257 melanoma 61% | M14 melanoma 62.2%

COC(=O)[C@@H](NC(=O)[C@@H](OC)[C@@H]1Cc2cc3cc(OC4CC(OC5CC(O)C(O)C(C)O5)C(O)C(C)O4)c(C)c(O)c3c(O)c2C(=O)[C@H]1OC1CC(OC2CC(OC3CC(C)(O)C(O)C(C)O3)C(O)C(C)O2)C(O)C(C)O1)C(C)C (stereo not given in full)
active: NCI-H23 lung -6.89% | NCI-H226 lung -23.4% | HOP-62 NSCLC 6.44% | NCI-H460 lung -6.19% | HOP-92 NSCLC -18.9% | NCI-H522 lung -20% | A549/ATCC NSCLC 7.37% | 786-0 renal -21.2% | DU-145 prostate 7.21% | K-562 leukemia 5.81% | MALME-3M melanoma -12.3% | RXF 393 renal -68% | SF-268 CNS 6.33% | SF-295 CNS -32.5% | SF-539 CNS -22.4% | UACC-257 melanoma 3.21% | M14 melanoma 5.18%
inactive: NCI-H322M lung 24.8% | COLO 205 colon 13.8% | MDA-MB-231 breast 10.9%

Nc1ncnc2c1c(-c1cccc(OCc3ccccc3)c1)cn2C1CC(CN2CCC2)C1 (stereo not given)
active: HOP-62 NSCLC -29.5% | HOP-92 NSCLC -21% | NCI-H522 lung -23.6% | A549/ATCC NSCLC 4.8% | 786-0 renal -70.4% | COLO 205 colon -66.7% | K-562 leukemia -45.7% | MALME-3M melanoma -79.7% | MDA-MB-231 breast 3.88% | RXF 393 renal -16.4% | SF-295 CNS -47.3% | SF-539 CNS -84.4% | UACC-257 melanoma -79.4% | M14 melanoma -78.1%
inactive: NCI-H23 lung 33.6% | NCI-H226 lung 40.1% | NCI-H322M lung 42.9% | NCI-H460 lung 21.9% | DU-145 prostate 44.5% | SF-268 CNS 17.3%

Cc1ccc(-n2nc(C(C)(C)C)cc2NC(=O)NCc2cc(F)ccc2Oc2ccc3c(cnn3CCO)c2)cc1
inactive: NCI-H23 lung 20.8% | NCI-H226 lung 21.1% | NCI-H322M lung 21.6% | HOP-62 NSCLC 26.1% | NCI-H460 lung 25.8% | HOP-92 NSCLC 19.5% | A549/ATCC NSCLC 19.4% | 786-0 renal 29.1% | DU-145 prostate 42.4% | MDA-MB-231 breast 14.1% | SF-268 CNS 34.8% | SF-295 CNS 26.9% | SF-539 CNS 21.7%
active: NCI-H522 lung 4.27% | COLO 205 colon -13% | K-562 leukemia 3.71% | MALME-3M melanoma -6.23% | RXF 393 renal -10.3% | UACC-257 melanoma -11.2% | M14 melanoma 9.06%

Cn1cc(-c2cnn3c(N)c(Br)c([C@@H]4CCCNC4)nc23)cn1
active: RXF 393 renal -2.46%
inactive: NCI-H23 lung 39.6% | NCI-H226 lung 60% | NCI-H322M lung 48.2% | HOP-62 NSCLC 28.8% | NCI-H460 lung 35% | HOP-92 NSCLC 54.6% | NCI-H522 lung 28.4% | A549/ATCC NSCLC 41.5% | 786-0 renal 37% | COLO 205 colon 14.3% | DU-145 prostate 37.1% | K-562 leukemia 17.9% | MALME-3M melanoma 50.4% | MDA-MB-231 breast 35.3% | SF-268 CNS 60.1% | SF-295 CNS 24.1% | SF-539 CNS 22.6% | UACC-257 melanoma 70.7% | M14 melanoma 33.4%

CCCCCCCC12Cc3ccccc3C1=Nc1c(c3ccccc3n1C)C2=O (stereo not given)
inactive: NCI-H23 lung 84.8% | NCI-H226 lung 77.8% | NCI-H322M lung 88.4% | HOP-62 NSCLC 84% | NCI-H460 lung 92.7% | HOP-92 NSCLC 93.4% | NCI-H522 lung 48.1% | A549/ATCC NSCLC 75.5% | 786-0 renal 105% | COLO 205 colon 112% | DU-145 prostate 120% | K-562 leukemia 85.9% | MALME-3M melanoma 95.2% | MDA-MB-231 breast 82.4% | RXF 393 renal 104% | SF-268 CNS 100% | SF-295 CNS 97.4% | SF-539 CNS 111% | UACC-257 melanoma 82.3% | M14 melanoma 95.3%

CNc1ncc2cc(-c3cc(NC(=O)NCCC(C)(C)C)c(F)cc3C)c(C)nc2n1
active: NCI-H322M lung 4.99% | HOP-62 NSCLC 5.28% | HOP-92 NSCLC -44.3% | NCI-H522 lung -5.5% | COLO 205 colon -34.5% | K-562 leukemia 3.92% | MALME-3M melanoma 1.23% | MDA-MB-231 breast 1.7% | RXF 393 renal -23.3% | UACC-257 melanoma -10.3% | M14 melanoma -12.4%
inactive: NCI-H23 lung 12.8% | NCI-H226 lung 33.1% | NCI-H460 lung 21.3% | A549/ATCC NSCLC 12.2% | 786-0 renal 29.8% | DU-145 prostate 32.6% | SF-268 CNS 26.5% | SF-295 CNS 25.5% | SF-539 CNS 27.5%

N#Cc1c(-c2ccc(Cl)cc2)csc1NC(=O)Nc1cccc(C(F)(F)F)c1
active: NCI-H23 lung -8.85% | NCI-H460 lung 5.61% | HOP-92 NSCLC -4.85% | NCI-H522 lung -9.41% | COLO 205 colon -0.881% | K-562 leukemia 9.25% | MDA-MB-231 breast -0.969% | SF-295 CNS 3.47%
inactive: NCI-H226 lung 17.6% | NCI-H322M lung 31.5% | HOP-62 NSCLC 18.4% | A549/ATCC NSCLC 11.4% | 786-0 renal 22.9% | DU-145 prostate 16.9% | MALME-3M melanoma 14.8% | RXF 393 renal 59.5% | SF-268 CNS 27.9% | SF-539 CNS 37.9% | UACC-257 melanoma 27.8% | M14 melanoma 20.4%

COc1cc(CCc2cc(NC(=O)c3ccc(N4C[C@@H](C)N[C@@H](C)C4)cc3)n[nH]2)cc(OC)c1
active: COLO 205 colon 9.19% | K-562 leukemia 8.61% | RXF 393 renal -10.1% | UACC-257 melanoma 3.28%
inactive: NCI-H23 lung 40.1% | NCI-H226 lung 46.1% | NCI-H322M lung 22.7% | HOP-62 NSCLC 38.1% | NCI-H460 lung 24.6% | HOP-92 NSCLC 54.4% | NCI-H522 lung 40.4% | A549/ATCC NSCLC 37.4% | 786-0 renal 38.6% | DU-145 prostate 37.7% | MALME-3M melanoma 26.6% | MDA-MB-231 breast 44.2% | SF-268 CNS 39.4% | SF-295 CNS 62.4% | SF-539 CNS 16.9% | M14 melanoma 18%

Cc1nn(-c2ccccc2)c2c1N=c1s/c(=C\c3cn(-c4ccccc4)nc3-c3ccc(Cl)cc3)c(=O)n1C(C)N2 (stereo not given)
inactive: NCI-H23 lung 79.4% | NCI-H226 lung 93.2% | NCI-H322M lung 113% | HOP-62 NSCLC 102% | NCI-H460 lung 93% | HOP-92 NSCLC 66.7% | NCI-H522 lung 10.2% | A549/ATCC NSCLC 87.8% | 786-0 renal 77.1% | COLO 205 colon 99.2% | DU-145 prostate 59.7% | K-562 leukemia 119% | MALME-3M melanoma 124% | MDA-MB-231 breast 78.5% | RXF 393 renal 114% | SF-268 CNS 91% | SF-295 CNS 116% | SF-539 CNS 85.6% | UACC-257 melanoma 111% | M14 melanoma 107%
